Laboratory results taken from PubChem BioAssay.
The source made the active and inactive calls. Unless noted, the rule behind the calls is not given here.

Legend:
[1] = compound effects on lung adenocarcinoma cell viability – A549, calcein-AM fluorescence, 48 h, basal, profiling panel (AID 1162); details: higher = more signal; note: test concentration not given here
[2] = compound effects on differentiated 3T3-L1 adipocyte viability – cell-based, 3T3-L1 adipocytes, calcein-AM fluorescence, 48 h, basal, profiling panel (AID 1163); details: 3T3-L1 adipocytes viability, higher = more signal; note: test concentration not given here
[3] = compound effects on hepatocellular carcinoma cell viability – HepG2, calcein-AM fluorescence, 48 h, basal, profiling panel (AID 1164); details: higher = more signal; note: test concentration not given here
[4] = compound effects on multiple myeloma cell viability – MM1S, calcein-AM fluorescence, 48 h, basal, profiling panel (AID 1165); details: higher = more signal;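 note: viability of MM1S multiple myeloma cells under basal unstimulated conditions; test concentration not given here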
[5] = calcein-AM signal in unstimulated myeloma cells – cell-based, calcein-AM fluorescence, 48 h, PK04 Diversity Set, profiling panel (AID 1166); details: RPMI8226 myeloma viability, higher = more signal;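 note: cells grown under basal conditions without added stimulus; test concentration not given here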
[6] = JC-1 mitochondrial signal, unstimulated HepG2 cells – cell-based, JC-1 fluorescence, 24 h, 100 nL compound, profiling panel (AID 1167); details: HepG2 mitochondrial potential, higher = more signal; note: test concentration not given here
[7] = JC-1 mitochondrial signal, unstimulated adipocytes – cell-based, JC-1 fluorescence, 3T3-L1 adipocytes, 24 h, 100 nL compound, profiling panel (AID 1168); details: JC-1 mitochondrial fluorescence, higher = more signal, called active from +8 up or from −8 down; note: test concentration not given here
[8] = JC-1 mitochondrial signal, unstimulated myeloma cells – cell-based, JC-1 fluorescence, RPMI8226, 24 h, 100 nL compound, profiling panel (AID 1169); details: JC-1 mitochondrial potential fluorescence, higher = more signal; note: test concentration not given here
[9] = JC-1 mitochondrial signal, unstimulated MM1S myeloma – cell-based, JC-1 fluorescence, 24 h, 100 nL compound, profiling panel (AID 1170); details: MM1S mitochondrial potential, higher = more signal; note: test concentration not given here
[10] = resazurin metabolic signal in A549 cells – cell-based, resazurin fluorescence, 24 h, PK04 Diversity Set, profiling panel (AID 1171); details: A549 viability, higher = more signal, called active from +8 up or from −8 down; note: test concentration not given here
[11] = resazurin metabolic signal in HepG2 cells – cell-based, resazurin fluorescence, 24 h, PK04 Diversity Set, profiling panel (AID 1172); details: HepG2 viability, higher = more signal; note: test concentration not given here
[12] = budding yeast growth changes without added modifier – OD600, strain BY4716, 24 h, basal condition, primary screen (AID 1173); details: S. cerevisiae BY4716 growth, OD600, 24 h; higher = more signal, called active from +8 up or from −8 down
[13] = viability profiling in MM1S myeloma cells – cell-based, resazurin fluorescence, basal, 24 h, PK04 Diversity Set, profiling panel (AID 1174); details: higher = more signal, called active from +8 up or from −8 down; note: test concentration not given here
[14] = target: Dihydroorotate dehydrogenase (quinone), mitochondrial (Plasmodium falciparum (isolate 3D7)) (UniProt Q08210); assay: inhibition of P. falciparum DHODH – biochemical, C-terminal His tag, absorbance 600 nm, primary screen (AID 1175); details: PfDHODH enzyme, DCIP absorbance 600 nm; higher = more signal, called active from +8 up or from −8 down;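 note: recombinant parasite enzyme with a five histidine tag at its C terminus; test concentration not given here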
Chain of Dihydroorotate dehydrogenase (quinone), mitochondrial (Plasmodium falciparum (isolate 3D7)) (Q08210 whole entry, looked up): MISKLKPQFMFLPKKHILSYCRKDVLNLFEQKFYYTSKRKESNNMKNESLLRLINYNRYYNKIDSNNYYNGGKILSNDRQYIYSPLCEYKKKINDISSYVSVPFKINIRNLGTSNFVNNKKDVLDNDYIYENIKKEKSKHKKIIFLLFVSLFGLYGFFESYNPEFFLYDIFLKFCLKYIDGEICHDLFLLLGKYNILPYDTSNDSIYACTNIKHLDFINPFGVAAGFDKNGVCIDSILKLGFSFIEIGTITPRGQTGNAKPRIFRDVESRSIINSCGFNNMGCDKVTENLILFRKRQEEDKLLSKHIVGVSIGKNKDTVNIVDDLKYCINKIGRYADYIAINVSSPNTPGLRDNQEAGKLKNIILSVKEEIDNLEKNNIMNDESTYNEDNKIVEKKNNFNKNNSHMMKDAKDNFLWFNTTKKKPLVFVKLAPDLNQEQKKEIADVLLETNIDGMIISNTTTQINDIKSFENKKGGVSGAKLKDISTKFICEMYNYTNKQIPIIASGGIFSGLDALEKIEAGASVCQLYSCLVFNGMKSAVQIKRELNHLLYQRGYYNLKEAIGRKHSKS

[15] = inhibition of PAO1 biofilm formation – strain PAO1, LB-PBS medium, absorbance 600 nm, primary screen (AID 1176); note: test concentration not given here; details: P. aeruginosa PAO1 growth/biofilm, A600, 12 h; higher = more signal
[16] = growth modulation of vineyard yeast isolate – strain RM11-1a, OD600, basal, 24 h, primary screen (AID 1177);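 note: cultures grown under basal conditions with no added stressor; test concentration not given here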; details: S. cerevisiae RM11-1a growth, OD600, 24 h; higher = more signal, called active from +8 up or from −8 down
[17] = growth of efflux-deficient E. coli DRC39 – strain DRC39, OD650, 24 h, E. coli filamentation inducers, primary screen (AID 1178);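 note: growth measured as culture turbidity by optical density at 650 nm; test concentration not given here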; details: E. coli DRC39 acrAB, higher = more signal, called active from +8 up or from −8 down
[18] = growth of efflux-deficient E. coli DRC39 – strain DRC39, OD650, 48 h, E. coli filamentation inducers, primary screen (AID 1179);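 note: screen aims at cell division blockers that make cells filament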; details: E. coli DRC39 delta-acrAB growth, higher = more signal, called active from +8 up or from −8 down
[19] = viability profiling in RPMI8226 myeloma cells – cell-based, resazurin fluorescence, basal, 24 h, PK04 Diversity Set, profiling panel (AID 1180); details: higher = more signal;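 note: RPMI8826 multiple myeloma cell line at 5000 cells per well; test concentration not given here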
[20] = target: E3 ubiquitin-protein ligase XIAP (Homo sapiens) (UniProt P98170); assay: small molecules binding XIAP protein – biophysical, small-molecule microarray, fluorescence 635 nm, primary screen (AID 1181); details: higher = more signal;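 note: score merges 667 nm emission and signal to noise over triplicate slides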
Chain of E3 ubiquitin-protein ligase XIAP (Homo sapiens) (P98170 whole entry, looked up): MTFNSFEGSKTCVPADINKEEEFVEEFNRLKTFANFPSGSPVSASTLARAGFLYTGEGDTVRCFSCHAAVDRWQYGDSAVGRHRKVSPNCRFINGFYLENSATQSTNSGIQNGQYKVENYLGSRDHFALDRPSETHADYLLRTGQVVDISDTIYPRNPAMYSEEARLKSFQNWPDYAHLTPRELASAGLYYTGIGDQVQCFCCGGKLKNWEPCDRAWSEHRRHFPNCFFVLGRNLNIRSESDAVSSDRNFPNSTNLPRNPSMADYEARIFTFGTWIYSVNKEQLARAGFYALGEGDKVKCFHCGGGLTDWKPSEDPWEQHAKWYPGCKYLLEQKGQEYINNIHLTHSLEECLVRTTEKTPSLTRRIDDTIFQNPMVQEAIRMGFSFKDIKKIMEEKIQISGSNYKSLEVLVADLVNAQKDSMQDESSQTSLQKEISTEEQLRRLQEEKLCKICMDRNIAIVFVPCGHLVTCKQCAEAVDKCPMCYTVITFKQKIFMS

Row | SMILES | z-score [1] | z-score [2] | z-score [3] | z-score [4] | z-score [5] | z-score [6] | z-score [7] | z-score [8] | z-score [9] | z-score [10] | z-score [11] | z-score [12] | z-score [13] | composite z-score [14] | z-score [15] | z-score [16] | z-score [17] | z-score [18] | z-score [19] | composite z-score [20]
1 | CO[C@H]1COC(=O)CC=C[C@@H](C)[C@H](NS(=O)(=O)c2ccc(C)cc2)COC(=O)CCC[C@@H]1C | 0.379 | 1.15 | -0.179 | 0.339 | 0.229 | -0.3 | -0.134 (inactive) | 0.112 | -0.58 | 0.478 (inactive) | 0.703 | -0.99 (inactive) | 1.01 (inactive) | -0.242 (inactive) | -0.361 (inactive) | -0.5 (inactive) | 0.0468 (inactive) | 0.0191 (inactive) | 0.545 | 0.0797
2 | CC(C)=CCCC(C)=CCON=C1C[C@@H](O)[C@@H](O)[C@@H]2[C@@H]3C(=O)N(c4ccc(F)cc4F)C(=O)[C@@H]3CC[C@@H]12 | -1.34 | 0.425 | -0.354 | -0.586 | -1.47 | 0.208 | -1.28 (inactive) | -0.163 | -0.356 | -0.179 (inactive) | 0.387 | -1.38 (inactive) | 0.77 (inactive) | 0.263 (inactive) | 0.519 (inactive) | 0.225 (inactive) | 0.781 (inactive) | 0.345 (inactive) | 0.75 | -0.336
3 | CCOC(=O)[C@H](CC(C)C)NC(=O)CCC1CC(OC(=O)NCc2cccc3ccccc23)CC2(CCCC(COC(=O)NCCOC)O2)O1 (stereo not given in full) | 2.3 | 0.217 | 0.442 | -0.441 | 0.643 | 1.01 | -0.356 (inactive) | -0.198 | -0.834 | 0.781 (inactive) | -0.0621 | -2.14 (inactive) | 1.35 (inactive) | -0.531 (inactive) | 0.226 (inactive) | -1.73 (inactive) | 0.521 (inactive) | -0.0291 (inactive) | 0.986 | 0.0589
4 | CCOC(=O)[C@H](CC(C)C)NC(=O)CCC1CC(OC(=O)NCc2cccc3ccccc23)CC2(CCCC(COC(=O)NCC3CCCCC3)O2)O1 (stereo not given in full) | -0.15 | 1.09 | -0.993 | -2.66 | -1.28 | 0.895 | -0.0758 (inactive) | 0.273 | -0.929 | 0.945 (inactive) | 0.865 | -0.0452 (inactive) | 1.27 (inactive) | -2.33 (inactive) | -1.45 (inactive) | -0.288 (inactive) | -0.765 (inactive) | -0.0838 (inactive) | 0.463 | -0.0333
5 | O=C(NN=C1C[C@@H](O)[C@@H](O)[C@@H]2[C@@H]3C(=O)N(C[C@@H]4CCCO4)C(=O)[C@@H]3CC[C@H]12)OCc1ccccc1 | -0.0032 | -0.0428 | -0.718 | 0.338 | -0.0238 | -0.249 | -0.0601 (inactive) | 0.536 | -0.853 | -0.714 (inactive) | -0.136 | 0.267 (inactive) | -0.239 (inactive) | -0.02 (inactive) | -0.531 (inactive) | -0.0555 (inactive) | 0.593 (inactive) | 0.191 (inactive) | 0.664 | 0.0451
6 | CCOC(=O)NN=C1C[C@@H](O)[C@@H](O)[C@@H]2[C@@H]3C(=O)N([C@@H](C)c4ccccc4)C(=O)[C@@H]3CC[C@@H]12 | 0.0669 | -1.33 | -0.624 | 0.372 | -0.112 | -0.369 | -0.878 (inactive) | -0.92 | -0.834 | 0.4 (inactive) | 0.13 | -0.608 (inactive) | -0.371 (inactive) | -0.0776 (inactive) | -0.72 (inactive) | -0.645 (inactive) | -0.654 (inactive) | -0.23 (inactive) | -0.436 | -0.202
7 | COc1ccc(O[C@H]2C=C[C@@H](c3ccccc3)O[C@@H]2COC(=O)CCC(C)=NOC(C)CN2CCCc3nc(C)c(C)cc32)cc1 (stereo not given in full) | 1.12 | 0.0929 | 0.919 | -1.2 | -0.63 | 1.54 | -0.0369 (inactive) | -0.455 | -1.18 | 1.21 (inactive) | 1.21 | -0.729 (inactive) | -0.317 (inactive) | -0.154 (inactive) | -0.336 (inactive) | 1.37 (inactive) | 1.09 (inactive) | 0.129 (inactive) | 0.757 | -0.127
8 | CCO[C@H](c1cc(OC)cc([N+](=O)[O-])c1OC)[C@H](C)C=CCC(=O)OC | 1.23 | -0.629 | 0.381 | 1.02 | 0.799 | 0.879 | 0.269 (inactive) | 0.752 | -0.929 | -0.625 (inactive) | -0.0508 | -2.19 (inactive) | -1.43 (inactive) | -0.278 (inactive) | 0.18 (inactive) | 0.343 (inactive) | 0.884 (inactive) | 0.38 (inactive) | -0.622 | 0.601
9 | CC(C)=CCCC(C)=CCON=C1C[C@@H](O)[C@@H](O)[C@@H]2[C@@H]3C(=O)N(C(C)(C)C)C(=O)[C@@H]3CC[C@H]12 | 0.0088 | 0.729 | -0.465 | 0.387 | -0.306 | -0.00723 | 0.111 (inactive) | -0.15 | 0.598 | -0.624 (inactive) | -0.369 | -0.352 (inactive) | -0.274 (inactive) | -0.108 (inactive) | 0.152 (inactive) | -0.264 (inactive) | 0.27 (inactive) | 0.612 (inactive) | -0.245 | -0.172
